Most compounds without a hit are left out; they make up all but 10% or so of the library.
IMPase cell inh: IMPase inhibition in cells; P97697; CHO-M1 cells, IP1 accumulation, HTRF TR-FRET ratio; inhibition (IP1 accumulation), % at 46.1 µM; 120,000 tested, under 10 active; AID 901; active = well fitted curve in the direction sought with a large enough effect in the signal ratio, not every such curve was filed as active; inconclusive = small, poorly fitted or top-dose-only effect, or a change in a side signal; inactive = no such curve, though single readings can be large or run the other way; the % refers to the signal ratio;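 note: cells stimulated with carbachol in lithium chloride buffer; higher means more IMPase inhibition seen as more IP1 and lower FRET ratio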
Target sequence (P97697 whole entry, looked up): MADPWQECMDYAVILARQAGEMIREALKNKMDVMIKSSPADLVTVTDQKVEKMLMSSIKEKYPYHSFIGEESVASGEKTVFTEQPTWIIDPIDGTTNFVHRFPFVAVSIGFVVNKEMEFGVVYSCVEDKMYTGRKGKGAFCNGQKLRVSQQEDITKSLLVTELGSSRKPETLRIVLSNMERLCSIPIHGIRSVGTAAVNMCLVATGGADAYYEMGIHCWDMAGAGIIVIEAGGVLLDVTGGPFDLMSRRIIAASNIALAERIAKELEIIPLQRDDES
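Seeded CHO-M1 cells were dosed with compound at up to 46 uM, stimulated with carbachol for 30 min, then lysed in IP-One detection reagents. Higher IP1 lowers the TR-FRET signal.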
LMNA splice mod: modulators of lamin A splicing. Potency, µM (doses to about 46.1 µM), usual class: inhibitors. HeLa LMNA splicing GFP/RFP minigene ratio, 48 h. 200,000 compounds, 0.01% hits; active = well fitted inhibition curve with a large enough effect in the signal ratio, with a control signal flat, not every such curve was filed as active; inconclusive = small, poorly fitted or top-dose-only effect, or effect the other way, or a change in a side signal; the % refers to the signal ratio
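S3 HeLa stable clones carrying a lamin A-EGFP splicing minigene plus DsRed2 were seeded at 600 cells/well in Opti-MEM with 2% FBS, pin-dosed and incubated 48 h at 37°C. Acumen cytometry (488 nm) gave the GFP/RFP total-intensity ratio.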
PNC inhibitor: blocks assembly of the perinucleolar compartment | PC3M PTB-GFP, PNC prevalence imaging, 16 h; active compounds read low | activity change (PNC), negative = inhibition, % at 10 µM | 140,000 compounds, 3.1% hits | AID 2417;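 active = readout at or below -70, meaning at least 70% loss of cells showing the perinucleolar compartment, a nuclear body marking cancer cells; inconclusive = readout between -30 and a set limit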
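Compounds are pinned in duplicate onto adhered PC3M cells stably expressing GFP-tagged PTB and incubated 16 h at 37 C. Cells are then fixed, nuclei stained with Hoechst, and PNC-positive cells counted.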
KinaseGlo FLuc: Kinase-Glo luciferase inhibition (counter-screen); Kinase-Glo luciferase, ATP luminescence, 8 min; Potency, µM (top dose mostly 38.3 µM), usual class: inhibitors; 200,000 compounds, 0.28% hits; active = well fitted inhibition curve with a large enough effect; inconclusive = small, poorly fitted or top-dose-only effect; note: nearly all actives have a fitted effect of over 60% in size
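Recombinant Kinase-Glo luciferase, 10 uM ATP (linear range), luciferin; imidazole pH 7.2 / KCl / MgCl2 / Tween / BSA buffer; 8 min RT; luminescence.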
ALDH1A1 inh: ALDH1A1 (human) enzyme inhibition | P00352 | Purified ALDH1A1, NADH fluorescence, propionaldehyde substrate | Potency, µM (titrated, usually from 75.3 µM), hits mostly inhibitors | 220,000 compounds, 7.3% hits | AID 1030
HPGD inh: HPGD (human) dehydrogenase inhibition. purified HPGD, NADH fluorescence kinetic, PGE2 substrate. Potency, µM, actives largely listed as inhibitors. 150,000 compounds, 4.3% hits
Target sequence (P15428 whole entry, looked up): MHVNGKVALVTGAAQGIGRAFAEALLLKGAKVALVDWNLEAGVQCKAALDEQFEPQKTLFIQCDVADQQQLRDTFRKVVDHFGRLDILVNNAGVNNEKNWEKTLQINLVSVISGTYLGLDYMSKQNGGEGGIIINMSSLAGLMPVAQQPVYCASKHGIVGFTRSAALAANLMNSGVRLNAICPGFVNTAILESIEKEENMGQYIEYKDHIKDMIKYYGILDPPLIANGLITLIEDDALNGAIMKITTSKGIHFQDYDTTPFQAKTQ
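20 nM HPGD preincubated 15 min at room temperature with compound in 50 mM Tris-HCl pH 8, 0.01% Tween 20. Started with 1 mM NAD+ and 30 uM prostaglandin E2; NADH fluorescence (360/450 nm) read 5 times over 30-s intervals, last minus first.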
Numbers stand for hits; 0 = inactive; ? = inconclusive; - = no result shown; [ ] = dose if it differs, or a comment. Unless noted, calls come from the whole dose curve; as a rule, active = well fitted inhibition curve with a large enough effect (not every such curve was filed as active); inconclusive = small, poorly fitted or top-dose-only effect, or another doubt; inactive = no such curve, though single readings can be large or run the other way.

SMILES | IMPase cell inh | LMNA splice mod | PNC inhibitor | KinaseGlo FLuc | ALDH1A1 inh | HPGD inh
O=S(=O)(c1ccc(Cl)cc1)N1CCSC1c1ccco1 (stereo not given) | 0 | 0 | 0 | 0 | ? | 0
CCOCCCNC(=O)c1ccc(N2CCOCC2)c(NS(=O)(=O)c2ccc(OC)cc2)c1 | - | - | - | 0 | 2.5µM | -
COC(=O)c1ccc(NC(=O)CSc2ccccn2)cc1 | 0 | 0 | ? | 0 | ? | 11.2µM
O=C(O)c1ccc(Nc2nc3c(s2)CCCC3)cc1 | - | 0[9.22 µM] | - | 0 | 0 | -
Cc1ccc(S(=O)(=O)Oc2cc(S(=O)(=O)O)cc3cc(S(=O)(=O)O)cc(N)c23)cc1 | - | - | - | 0[7.66 µM] | 0[13.5 µM] | 0
CC(=O)NC(NC(=S)Nc1ccc(N=Nc2ccccc2)cc1)C(Cl)(Cl)Cl (stereo not given) | 0 | ? | 0 | 0 | 12.6µM | 0
CCN1C(=O)[C@H]2[C@H]3[C@H](O)[C@H](O)C/C(=N/OCC(C)C)[C@@H]3CC[C@@H]2C1=O | - | - | - | - | 0[13.5 µM] | -
CCN(CC)c1ccc(NC(=O)COc2ccccc2C#N)cc1S(=O)(=O)Nc1ccc(OC)cc1 | - | 0 | 0 | 0 | 22µM | 0
COc1ccc(-c2cc(C(=O)Oc3cccc(C)c3C)c3ccccc3n2)cc1 | 0 | - | - | - | - | -
NC(=O)C1(N2CCCCC2)CCN(C(=O)CSc2nc3ccccc3s2)CC1 | 0 | 0 | ? | 0 | 25.1µM | 0
CCOCCn1ccc2c(OCC(=O)Nc3cccc(F)c3)cccc2c1=O | - | 0 | - | - | - | -
Cc1ccsc1/C=N/NC(=O)c1ccc([N+](=O)[O-])cc1 | - | - | - | 0 | 0 | -
CN(C)C(=O)c1ccc(-c2cncnc2NCc2ccccc2)cc1 | - | 0 | - | - | 0 | -
Cc1ccc(N/N=C/c2ccc3c(c2)OCCO3)cc1Cl | 0 | 0 | ? | 0 | 12.6µM | ?
Cc1ccc(NC(=O)CN2C(=O)CCc3cc(S(=O)(=O)N4CCOCC4)ccc32)c(C)c1 | - | 0 | - | - | - | -
O=[N+]([O-])c1cc(/C=N/n2cnnc2)ccc1N1CCCC1 | - | ? | - | 0 | 1µM | -
COc1ccc(S(=O)(=O)N2CCC(C(=O)N3CCc4ccccc4C3)CC2)cc1C | ? | 0 | 0 | 0 | 0 | 0
COC(=O)C1CCCCN1C(=O)CCc1nnc(CCc2c[nH]c3ccccc23)o1 (stereo not given) | - | ? | - | 0 | 22.4µM | -
Cc1nn(CCC(=O)N2CCN(c3ccccc3F)CC2)c(C)c1S(=O)(=O)N1CCCC1 | - | 0 | - | - | - | -
O=C(Nc1nc2c(s1)CN(Cc1ccccc1)CC2)c1c(F)cccc1F | - | 0 | - | 0 | 18.9µM | -
C/C(=C\C(=O)C(F)(F)F)Nc1cc(C)cc(C)c1 | 0 | 0 | -85 | 0 | 0 | 0
COc1ccc(OCC(=O)Nc2ccc(N3CCOCC3)cc2)cc1 | 0 | 0 | 0 | 0 | 0 | 0
CS(=O)(=O)N1CCC2(CCCN(C(=O)Nc3ccccc3)C2)CC1 | - | - | - | 0 | 0 | 0
COC(=O)c1c(NC(=O)c2ccccc2)sc(C(N)=O)c1C | - | ? | - | 0 | ? | -
CCN(CCCCN1C(=O)c2ccccc2C1=O)c1ccc2c(c1)C(=O)N(C)C2=O | 0 | 0 | 0 | 0 | ? | 10µM
SMILES | IMPase cell inh | LMNA splice mod | PNC inhibitor | KinaseGlo FLuc | ALDH1A1 inh | HPGD inh
CCOC(=O)c1c(NC(=O)CN2CCN(C(=O)c3ccco3)CC2)sc2c1CCCC2 | 0 | ? | -100 | 0 | 24µM | 0
O=C(CSc1ccc(-c2ccccn2)nn1)c1ccc([N+](=O)[O-])cc1 | - | - | - | 0 | 1µM | -
C[C@H]1NC(=O)NC1=O | 0 | ? | - | 0 | 0 | 0
COc1ccc(N2C(=O)C3CCCN3C2c2ccccc2Cl)cc1 (stereo not given) | 0 | 0 | ? | 0 | 10µM | 0
COC1C=CC23c4cc5c(cc4CN(CC2O)C3C1)OCO5 (stereo not given) | - | - | - | 0 | 0 | 0
O=C(NNC(=S)Nc1ccc(F)c(Cl)c1)c1ccccc1Br | - | ? | - | 0 | 13µM | -
c1ccc(-c2nnc3sc(-c4ccncc4)nn23)cc1 | 0 | 0 | 0 | 0 | ? | 0
CC(C)c1ccc(CNc2nc(-c3ccco3)nn2C(=O)c2ccc([N+](=O)[O-])cc2)cc1 | - | 0 | - | - | - | -
